In the library only some 3.5% were active in any assay of this set; here they are far more common.
Hsp90 Hop PPI: changes Hsp90-Hop TPR2A binding signal, up or down; AlphaScreen TPR2A-His6 binding biotin-Hsp90 C-terminal peptide; Potency, µM (highest dose often 57 µM), without a hit: top-dose activity change, negative = inhibition; 0.44% of 71,000 active; AID 595; active = well fitted curve in either direction with a large enough effect; inconclusive = small, poorly fitted or top-dose-only effect, or another doubt; also: % is scaled to controls: 0 for no effect and ±100 for the full control effect
TSHR agonist: TSH receptor (human) agonism | HEK293-CNG-TSHR cells (CNG channel as cAMP sensor), membrane potential dye, cAMP | Potency, µM (doses to about 57.1 µM), for the others: top-dose activation, hits mostly activators | 0.48% of 73,000 active | AID 926; active = well fitted activation curve with a large enough effect in the main read-out, with a control signal flat, not every such curve was filed as active; inconclusive = small, poorly fitted or top-dose-only effect, or a change in a side signal; inactive = no such curve, though single readings can be large or run the other way; % of control where 0% means no effect;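 also: the control signal comes from parental cells without the receptor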
Target sequence (P16473 whole entry, looked up): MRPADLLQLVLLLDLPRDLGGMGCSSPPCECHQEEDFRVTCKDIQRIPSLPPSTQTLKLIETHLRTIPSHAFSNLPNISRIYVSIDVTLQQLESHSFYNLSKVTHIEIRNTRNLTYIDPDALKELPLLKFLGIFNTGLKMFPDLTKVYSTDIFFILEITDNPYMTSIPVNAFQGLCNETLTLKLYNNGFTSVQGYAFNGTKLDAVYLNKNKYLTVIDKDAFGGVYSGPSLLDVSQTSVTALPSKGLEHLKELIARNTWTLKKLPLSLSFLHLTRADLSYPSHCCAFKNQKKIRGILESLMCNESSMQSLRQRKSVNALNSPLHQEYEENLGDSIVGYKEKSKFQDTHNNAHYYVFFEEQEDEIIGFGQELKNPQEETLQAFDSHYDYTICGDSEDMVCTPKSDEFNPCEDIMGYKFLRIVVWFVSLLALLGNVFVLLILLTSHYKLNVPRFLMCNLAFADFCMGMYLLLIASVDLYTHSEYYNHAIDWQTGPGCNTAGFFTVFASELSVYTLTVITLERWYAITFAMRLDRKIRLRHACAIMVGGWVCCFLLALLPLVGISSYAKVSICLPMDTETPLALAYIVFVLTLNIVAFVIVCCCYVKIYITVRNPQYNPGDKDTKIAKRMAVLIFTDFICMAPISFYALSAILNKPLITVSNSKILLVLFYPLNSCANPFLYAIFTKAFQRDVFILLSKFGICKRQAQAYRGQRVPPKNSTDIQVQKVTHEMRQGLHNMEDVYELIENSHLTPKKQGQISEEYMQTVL
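cAMP rise detected as CNG-channel membrane depolarization by fluorescent dye (emission 590 nm), 30 min after compound, following 60 min dye loading containing 100 uM RO 20-1724 at room temperature. Cells: TSHR/CNG HEK 293, with parental CNG HEK 293 as control.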
HEK293 cAMP cs: parental HEK293 cAMP activation (counter-screen) | parental HEK293 CNG cAMP sensor, membrane potential fluorescence | Potency, µM (series often up to 57.1 µM), for the others: at the highest dose activation, most hits filed as activators | 2.5% of 73,000 active | AID 938; active = well fitted activation curve with a large enough effect; inconclusive = small, poorly fitted or top-dose-only effect; inactive = no such curve, though single readings can be large or run the other way; also: % of control where 0% means no effect; nearly all actives have a fitted effect of over 55% in size
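Parental HEK 293 cells stably expressing a cAMP-gated CNG channel were loaded with membrane potential dye containing 100 uM RO 20-1724 for 60 min. Compound added for 30 min; depolarization read as fluorescence intensity at 590 nm.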
CRE Fsk mod: modulators of forskolin-stimulated CRE signaling in CHO cells. Potency, µM (doses to about 38.2 µM), for the others: at the highest dose activity change, negative = inhibition, hits mostly activators. AID 662. CHO CRE-bla reporter (cAMP response element driving beta-lactamase), forskolin EC10, beta-lactamase ratio. 2.5% of 71,000 active; active = well fitted activation curve with a large enough effect in the signal ratio, with a control signal flat, not every such curve was filed as active; inconclusive = small, poorly fitted or top-dose-only effect, or effect the other way, or a change in a side signal; the % refers to the signal ratio; also: % of control where 0% means no effect
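CHO CRE-bla cells, overnight plating in Opti-MEM with 0.5% dialyzed FBS; cpd titration + EC10 NKH 477, 3 h 37 °C; CCF4 2 h RT; ex 405/em 460 vs 530 ratio → %Activity, AC50.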
IkB signaling: suppresses IkB signaling in ABC-DLBCL reporter cells; ABC-DLBCL IkBa-CBG/CBR dual luciferase ratio, 4 h; response scale: scaled: untreated 0%, proteasome inhibitor 100%; 0.04% of 110,000 active; Potency, µM (series often up to 57.1 µM), for inactives: at the top dose IkBa stabilization activation; active = well fitted curve in the direction sought with a large enough effect in the signal ratio, not every such curve was filed as active; inconclusive = small, poorly fitted or top-dose-only effect, or a change in a side signal; the % refers to the signal ratio;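 also: the direction sought is a rising ratio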
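Curves were fitted separately to fusion (green), unfused (red) and ratio luminescence, then classed by r2, magnitude and activity. Cells: OCI-Ly3, 4 h compound plus doxycycline at 37C; 10 uM MG-132 defined full response.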
* marks the source's active call; other numbers are inactive results; ? = inconclusive; / = no result shown; [ ] = dose if it differs, or a comment. Potency is read from the fitted curve at half-maximal effect.

SMILES	Hsp90 Hop PPI	TSHR agonist	HEK293 cAMP cs	CRE Fsk mod	IkB signaling
CCCCNc1cc(=O)n(C)c(=O)n1C	/	4%	-8%	/	/
CN(Cc1ccco1)c1cc(-c2cccnc2)ncn1	-3%	10%	-8%	?	0%[11.4 µM]
COc1ccc(-c2cc(C(F)(F)F)n3nc(C)cc3n2)cc1	?	-8%	0%	10µM*	-5%
CCCCCCCCCCCCCCCCCCOC[C@@H](COP(=O)([O-])OCC[N+](C)(C)C)OC	-2%	5%	4%	-8%	-2%
CC#CCOC(=O)C1=CCCN(C)C1	4%	8%	9%	-16%	1%
COc1cc(OC)c(-c2nnc(-c3ccc(OC)c(OC)c3OC)o2)cc1OC	-16%	4%	-5%	4µM*	0%
COc1ccc(CCn2c(-c3ccco3)nc3nc4ccccc4nc32)cc1	4%	1%	-6%	?	-1%
COc1ccc2c(c1)CCc1c(C(=O)Nc3c(C)nn(Cc4ccc(Cl)c(Cl)c4)c3C)noc1-2	/	/	/	/	8%
COC(=O)c1sccc1NC(=O)c1ccco1	-1%	-10%	7%	13µM*	0%
Cc1ccc(Cn2c(-c3nonc3N)nc3ccccc32)cc1	3%	?	32µM*	10%	0%
Cc1cc(N)n(-c2nc(-c3cccnc3)nc3ccccc23)n1	-6%	0%	-1%	7.9µM*	-1%
COC(=O)[C@H](NC(=O)c1cc(-c2ccccc2)nc2ccccc12)c1ccccc1	-3%	?	13µM*	12%	?
COC(=O)c1sccc1NC(=O)c1c(C)noc1C	4%	-13%	-1%	10%	0%
Cc1cc(C)c2cc(C#N)c(N3CCCC3)nc2c1	?	?	?	13µM*	-1%
O=C(O)[C@@H](O)[C@@H](O)[C@@H](O)[C@@H](O)c1nc2ccccc2s1	-6%[11 µM]	0%[11.4 µM]	5%[11.4 µM]	-12%[7.6 µM]	0%[11.4 µM]
COc1cc(OC)c2cc(-c3ccncc3)cnc2c1	1%	15%	-5%	5µM*	1%
C[C@H](C(=O)c1ccccc1)[C@@H](c1ccccc1)N1CCOCC1	-3%[11 µM]	?	?	2%[7.6 µM]	0%[11.4 µM]
Cn1c(Cn2nnc3ccccc32)nnc1SCC(=O)NCc1ccc2c(c1)OCO2	-4%	-3%	8%	-3%	0%
COc1ccc(C)cc1NS(=O)(=O)c1c(C(=O)N2CCCCCC2)c(C)n(C)c1C	/	/	/	/	-1%
COc1ccc(C(=O)COC(=O)c2ccco2)cc1	0%	0%	-12%	1%	3%
CC(=O)NCCNc1nc(-c2cccnc2)nc2ccccc12	-3%	?	?	7.9µM*	-2%[11.4 µM]
COCCn1c(=O)c(C)nc2cnc(Nc3ccccc3)nc21	-2%	?	?	7.9µM*	0%[11.4 µM]
CC(C)CC(c1nnnn1CC1CCCO1)N1CCN(c2cccc(Cl)c2)CC1 (stereo not drawn)	2%	?	13µM*	-11%	2%
O=S(=O)(c1ccc(Cl)cc1)c1nnn2c1nc(NCc1cccs1)c1sccc12	/	/	/	/	-3%
COc1ccc(S(=O)(=O)N2CCC(C(=O)NCCc3ccc4c(c3)OCO4)CC2)cc1	-1%	?	?	6%	3%
SMILES	Hsp90 Hop PPI	TSHR agonist	HEK293 cAMP cs	CRE Fsk mod	IkB signaling
COc1ccccc1-c1nc(NCc2ccccc2)c2ccccc2n1	-5%	?	?	5%	4%[11.4 µM]
Oc1ccc(CN2CCCc3ccccc32)c2cccnc12	3.2µM*	8%[11.4 µM]	14%	-6%	1%
COC(=O)C1(Cc2ccccc2)C=C2C(=C(c3ccccc3)C(=O)C2C)CN1 (stereo not drawn)	0%	?	32µM*	-14%	/
CS(=O)(=O)Nc1cccc(-c2nccc(-n3ccnc3)n2)c1	-13%	14%	-6%	?	0%[11.4 µM]
COc1cccc(CNC(=O)C2CCN(c3nnc(-n4c(C)ccc4C)s3)CC2)c1OC	/	/	/	/	2%
C=CCn1c(=O)c2c(C)c(C)sc2n2c(Nc3ccccc3)nnc12	-4%	/	10%	3.2µM*	1%
COc1cccc(C(c2sc3nc(-c4ccco4)nn3c2O)N2CCC3(CC2)OCCO3)c1 (stereo not drawn)	/	/	/	/	-2%

Screens as filed in PubChem.
